# Measurements published in publication PMC5540273 (PLoS ONE, 2017).
# Assays:
# PYK2 = test system: T1, PYK2
# T1 construct: gene PTK2B
# 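Note: kd values determined as follow-up on hits from a single-replicate KINOMEscan panel screen.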
smiles,measurement,setting,value
CC(C)(C)c1ccc(C(=O)Nc2cn3cc(Cl)ccc3n2)cc1,Kd,PYK2,> 10000 nM
O=S(=O)(c1ccc(-c2ccnc3[nH]ccc23)cc1)N1CCCC1 [GSK846226],Kd,RIOK1,610 nM
Cc1nnc(-c2ccc3occ(-c4ccc(S(C)=O)cc4)c3c2)[nH]1 (stereo not shown),Kd,RIPK1,> 10000 nM
Cn1cncc1-c1ccc2ncnc(Nc3ccc(OCc4ccccc4)cc3)c2c1 [GW320571],Kd,RIPK2,91 nM
Cl.NC(=O)c1cccc(Nc2nccc(Nc3ccc(Oc4cccc(Cl)c4)c(Cl)c3)n2)c1 [GW659008],Kd,RIPK2,44 nM
CS(=O)(=O)c1ccc(-c2nc3n(c2-c2ccncc2)CCC3)cc1 [SKF-105942],Kd,RIPK4,> 10000 nM
Cc1cc(N2Cc3ccccc3C2)nc(Nc2ccc(S(=O)(=O)N3CCOCC3)cc2)n1.Cl [GSK1669917],Kd,RIPK4,> 10000 nM
